Bioassay records from PubChem.
The list is not random: actives were taken first. Their share in the collection is about 4.7%.
S2 tox: Viability Counterscreen for Primary qHTS for Inhibitors of ATXN expression. Potency, µM (series often up to 56.7 µM), actives largely listed as cytotoxic. 400,000 compounds, 0.49% hits. AID 651635, 2014. S2 cells (HEK-293 line with an ATXN2-luciferase reporter) viability, CellTiter-Fluor protease fluorescence, 24 h; further: potency means the concentration at half of the fitted maximal effect; nearly all actives have a fitted effect of over 40% in size
HepG2 tox: qHTS for Inhibitors of TGF-b: Cytotox Counterscreen | HepG2 CAGA-GFP viability, ATP luminescence, 18 h | Potency, µM (top dose mostly 46.1 µM), for the others: top-dose activity change, negative = cytotoxicity, hits mostly cytotoxic | 410,000 compounds, 0.76% hits | AID 588856, 2011; further: potency means the concentration at half of the fitted maximal effect
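CellTiter-Glo luminescence gave cytotoxicity after 18 hours at 37 degrees C. The cells were HepG2 CAGA-GFP in 1% FBS DMEM, stimulated with 500 pg/mL TGF-beta after compound addition. %Activity was normalised to no-cell wells (complete cell-killing) and DMSO (no toxicity), and curves were fitted and classified.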
DRD3 antagonist: qHTS of D3 Dopamine Receptor Antagonist: qHTS; D3R cells, DiscoveRx beta-arrestin luminescence, antagonist mode; active compounds read low; max response, negative = inhibition, %; 360,000 compounds, 2.5% hits; AID 652054, 2013; in the data active means max response below about -50%; inconclusive means no clear call, values can overlap the other calls; further: on the % scale 0 is the no-effect control and ±100 the full control effect
Target sequence (P35462 whole entry, looked up): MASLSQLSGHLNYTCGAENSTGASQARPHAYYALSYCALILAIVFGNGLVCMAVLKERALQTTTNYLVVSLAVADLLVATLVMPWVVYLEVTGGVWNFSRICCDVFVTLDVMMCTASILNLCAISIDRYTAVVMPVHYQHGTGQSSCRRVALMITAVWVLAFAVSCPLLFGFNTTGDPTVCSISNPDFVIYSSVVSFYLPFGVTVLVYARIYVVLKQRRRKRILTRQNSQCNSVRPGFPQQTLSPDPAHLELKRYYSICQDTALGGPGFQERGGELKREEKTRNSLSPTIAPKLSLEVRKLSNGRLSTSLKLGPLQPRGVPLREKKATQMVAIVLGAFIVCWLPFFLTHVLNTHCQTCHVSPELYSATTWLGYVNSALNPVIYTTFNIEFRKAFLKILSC
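Cells plated overnight at 1500 cells/well, then exposed to library compounds with dopamine controls for 90 minutes at 37 degrees C. DiscoveRx reagent added for 30–60 minutes at room temperature; luminescence read, quantitative HTS format.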
TGFb inhibitor: qHTS for Inhibitors of TGF-b. HepG2 CAGA-GFP TGF-b/SMAD3 reporter, GFP fluorescence, 18 h; TGF-beta stimulated, 500 pg/mL final. Potency, µM (highest dose often 46.1 µM), inactives show at the highest dose activity, negative = inhibition, actives largely listed as inhibitors. 410,000 compounds, 1.2% hits; further: potency means the concentration at half of the fitted maximal effect; on the % scale 0 is the no-effect control and ±100 the full control effect; nearly all actives have a fitted effect of over 65% in size
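Read-out: total well GFP (ex488/em500-530) summed from mean per-cell fluorescence. Cells: HEPG2 CAGA-GFP, 1% FBS DMEM, 18 h at 37 degrees C with 500 pg/mL final TGF-beta. Unstimulated wells served as the full-inhibition control; stimulated DMSO wells = 0%.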
ATXN2 expr inh: Primary qHTS for Inhibitors of ATXN expression. HEK-293 ATXN2-luciferase reporter, luminescence, 24 h. Potency, µM (series often up to 57 µM), without a hit: at the top dose activity change, negative = inhibition, most hits filed as inhibitors. 360,000 compounds, 0.72% hits. AID 1745845, 2022; further: potency means the concentration at half of the fitted maximal effect; on the % scale 0 is the no-effect control and ±100 the full control effect; nearly all actives have a fitted effect of over 55% in size
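qHTS (up to 57 uM final) was run with 24 h compound exposure of reporter cells at 37 °C. Each well was multiplexed: SteadyGlo luminescence measured ATXN2-luciferase expression after a fluorogenic Gly-Phe-AFC viability readout (25 uM final).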
D3 ag: qHTS of D3 Dopamine Receptor Agonist: qHTS; D(3) dopamine receptor (Homo sapiens), P35462; max activation, %; 410,000 compounds, 0.58% hits; D3R DiscoveRx beta-arrestin cells, luminescence, 90 min; in the data active means max activation above about 30%; further: 0% is about no effect
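Agonist-mode cell screen: cells plated at 1500/well and incubated overnight at 37 °C, then exposed to library compounds for 90 min at 37 °C. Detection reagent was added for 30–60 min at room temperature, and luminescence was read.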
An asterisk follows results filed as active; i = inactive; ? = inconclusive; . = no result given. Unless noted, the call rests on the fitted dose curve; in most records, active means well fitted curve in the direction sought with a large enough effect; inconclusive means small, poorly fitted or top-dose-only effect, or another doubt; inactive means no such curve, though single readings can be large; an effect the other way counts as inactive or inconclusive.

SMILES | S2 tox | HepG2 tox | DRD3 antagonist | TGFb inhibitor | ATXN2 expr inh | D3 ag
Cc1cc(C)c2[nH]c(=O)c(CN(Cc3nnnn3C3CCCC3)C3CCCCC3)cc2c1 | i | -8% | 17 | 0% | -9% | 3
CCN1C(=O)[C@H]2[C@@H](c3ccc(-c4cc(C(C)=O)cs4)cc3)N[C@@](Cc3ccccc3)(C(=O)OC)[C@H]2C1=O | i | -2% | -14 | 0% | 9% | 37*
Cc1ccc2nc(-c3ccc(SCC(=O)Nc4nnc(C)s4)nc3)[nH]c2c1 | . | 13µM* | -6 | 11µM* | ? | -24
Cc1cccc(-c2nnc(NC(=O)c3ccc(Cl)cc3)o2)c1 | i | 0% | -97* | ? | ? | -18
CN(C)C1(CNC(=O)COc2cccc(Cl)c2)CCCCC1 | i | -11% | . | 8% | 4% | -14
COc1ccc(NC(=O)C2Cc3c(-c4cccc(NC(C)=O)c4)ccnc3O2)cc1 (stereo unspecified) | ? | 1% | -58* | 3% | -16% | -7
CCC[N+](C)(C)c1ccc(/C=C/c2ccnc3ccccc23)cc1 | . | -50% | . | 2µM* | . | .
CN1CCC(OC(=O)c2ccc(Br)cc2)CC1 | i | 1% | ? | -15% | -3% | -10
Cc1cc(C(=O)CSc2nc3ccc(Cl)cc3[nH]2)c(C)n1C | i | -26% | -6 | -5% | 6% | 33*
COc1ccc(C(C(=O)NC2CCCCC2)N(C(=O)CCl)c2ccc(Cl)cc2)cc1 (stereo unspecified) | 3.2µM* | -63% | -10 | -28% | 3.5µM* | 0
Cc1ccc(NC(=O)CN(C)C(=O)CSc2nc(C)cs2)cc1 | i | 0% | -62* | 8% | 5% | -18
COc1ccc(C(=O)c2cn(Cc3ccc(F)cc3)c3ccc(C)cc3c2=O)cc1 | 18µM* | -7% | . | ? | ? | 6
COc1ccc(CN2CCN(c3ccccc3OC)CC2)c(OC)c1 | i | -62% | -100* | -10% | . | -5
C[N+]1(CC(=O)c2cccc([N+](=O)[O-])c2)CCOCC1 | . | 3% | . | -6% | . | .
CCOC(=O)c1cc([N+](=O)[O-])cc([N+](=O)[O-])c1Sc1ncnc2nc[nH]c12 | . | -101% | -86* | 13µM* | ? | -25
CC1=C(C)/C(=N\OS(=O)(=O)c2ccc(C)cc2)C=CC1=O | 8.9µM* | 4µM* | -104* | 2.8µM* | ? | -3
COc1ccc(-c2oc3ncn4nc(-c5ccccc5O)nc4c3c2-c2ccc(OC)cc2)cc1 | i | 4% | . | -1% | 8% | 7
O=C(Nc1nc(-c2cccs2)cs1)c1cccc(S(=O)(=O)N2CCCCC2)c1 | i | -22% | -69* | -20% | -15% | -7
O=C(C=P(c1ccccc1)(c1ccccc1)c1ccccc1)c1ccccc1-c1ccccc1C(=O)C=P(c1ccccc1)(c1ccccc1)c1ccccc1 | . | 1.6µM* | -89* | 1µM* | ? | -3
Cc1cccc(NC(=O)c2ccc(F)c(S(=O)(=O)NCc3ccco3)c2)c1 | i | -9% | 0 | -23% | -21% | 3
COc1ccc(C(=O)c2ccc(N3CCOCC3)c([N+](=O)[O-])c2)cc1 | ? | -13% | -11 | -8% | -32% | -4
C(=N\Nc1nc2ccccc2[nH]1)/c1ccccc1 | i | -9% | -2 | -8% | 31% | -8
Cc1nc2cc(NC(=O)[C@@H]3C[C@@H](Sc4ccccn4)CN3Cc3ccc(F)cc3F)ccc2s1 | i | . | . | . | . | .
CSc1ccc(CN2CCCC(CO)(Cc3ccccc3)C2)cc1 (stereo unspecified) | ? | -38% | -67* | -13% | . | -4
COc1ccccc1N1CCN(C(=O)c2cc3c(C)nc4ccccc4c3o2)CC1 | ? | -20% | 63 | ? | 20µM* | 14
SMILES | S2 tox | HepG2 tox | DRD3 antagonist | TGFb inhibitor | ATXN2 expr inh | D3 ag
Cc1ccc(-c2ccnc(-n3ncc(C(=O)N4CCCCC4c4cccnc4)c3C3CC3)n2)o1 (stereo unspecified) | i | . | . | . | . | .
CCOc1cc(/C=N/NC(=O)c2cccc([N+](=O)[O-])c2)ccc1OS(=O)(=O)c1ccccc1 | i | -19% | -61* | -1% | -19% | -2
O=C(Nc1nc(-c2cccs2)cs1)c1ccc([N+](=O)[O-])o1 | ? | 11µM* | -20 | ? | -24% | -6
O=C(c1ccc2c(c1)OCO2)C1CCCN(Cc2cccc(C(F)(F)F)c2)C1 (stereo unspecified) | i | -33% | -115* | ? | -14% | -15
Cc1ccc(C(=O)N2[C@@H]3CN(C)C(=O)[C@@]2(C)[C@H]2C(=O)N(Cc4ccccc4)C(=O)[C@@H]32)cc1 | i | -1% | 12 | -6% | 4% | 32*
OCCC1CN(CCCc2ccccc2)CCN1Cc1ccc(F)cc1 (stereo unspecified) | i | -4% | -56* | 14% | -15% | -34
COc1cc(C(=O)Oc2ccc3ccc(O)cc3c2)cc(OC)c1OC | i | 22µM* | 22 | ? | . | 3
O=C(/C=C/c1cc2ccccc2o1)c1ccccc1O | i | -15% | -23 | ? | 50% | -9
CN1CCC(=O)N(CCSc2ccc(Br)cc2)CC1 | i | -4% | -56* | -1% | 13% | -31
Cc1cccc(NC(=O)CSc2nc3ccccc3nc2N2CCC(C)CC2)c1 | ? | -11% | . | -2% | 36% | 1
Cc1c(Cl)cccc1-c1ccc(CNc2ccc3[nH]c(=O)[nH]c3c2)o1 | i | -20% | . | 0% | -31% | 10
O=C(CNC(=O)C1CCCCC1)OCC(=O)c1ccc2c(c1)CCC2 | . | -8% | . | -3% | . | .
CC1CCCN(CCC(=O)Nc2ccccc2)C1 (stereo unspecified) | i | 0% | 9 | 9% | -4% | -25
CCN1CCN(C(=O)c2ccc3c(c2)N(Cc2cccc(Cl)c2)C(=O)c2ccccc2S3=O)CC1 (stereo unspecified) | . | -30% | . | -30% | . | -23
